Measurements from PubChem BioAssay.
Activity calls are given as the source filed them.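 Rule for the calls: active = inhibition above 20% together with a positive visual image hit; inconclusive = visual image hit but inhibition not above 20%; inactive = no visual image hit.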

Assay: inhibitors of TNFa-induced NFkB p65 translocation, primary screen, imaging, HUVEC, MLSMR starter and 10KST1 sets (AID 438);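 note: compound added about 3h40 before a 20 min TNFalpha stimulation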;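 for inhibition: signal is the nuclear over cytoplasmic p65 intensity ratio per well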
Details: HUVEC TNFa-induced p65 nuclear translocation; cell count: measured here: nuclei count (cytotoxicity indicator), at 2.08 µM; inhibition: at 2 µM, stronger effect = higher value, 0% TNFa-plus-vehicle, 100% no-TNFa wells

Structure (SMILES) | cell count | inhibition
CCc1nnc(NC(=O)OCc2ccccc2)s1 | 414 | 8.1% (inactive)
O=C(C1CC1)N(Cc1ccco1)c1nc(-c2ccccc2)cs1 | 336 | 6.6% (inactive)
Cc1ccccc1OCCN1C(=O)NC2(CCc3ccccc32)C1=O (stereo not given) | 414 | -18.4% (inactive)
COc1ccc(OC(C)C(=O)N2CC(C)OC(C)C2)cc1 (stereo not given) | 436 | 12.2% (inactive)
CCOC(=O)C(C)On1c(SC(C)C(=O)OCC)nc2ccccc2c1=O (stereo not given) | 808 | -3.9% (inactive)
O=C(COC(=O)Cc1cccc(C(F)(F)F)c1)NCC1CCCO1 (stereo not given) | 704 | 3.3% (inactive)
CCCc1[nH]nc2c1C(c1cccc(OC(=O)c3ccco3)c1)C(C#N)=C(N)O2 (stereo not given) | 687 | -27.1% (inactive)
CS(=O)(=O)N(CC(=O)N1CCN(c2cccc(Cl)c2)CC1)C1CCCCC1 | 645 | -6% (inactive)
Clc1ccccc1OCc1nn2c(-c3ccncc3)nnc2s1 | 352 | 2.6% (inactive)
Cc1cccc(N2CCN(C(=O)c3cc4c(=O)[nH]c5ccccc5c4n3C)CC2)c1C | 228 | 5.8% (inactive)
N#CC(C(=O)C1CCCCC1)c1nc2ccccc2[nH]1 (stereo not given) | 723 | -2% (inactive)
Cc1nc2ccccc2c2oc(C(=O)NCc3ccccn3)cc12 | 234 | -3.8% (inactive)
COCCN(CC(=O)NC1CCCCC1)C(=O)CSc1nc2ccccc2o1 | 666 | 12.1% (inactive)
Cc1ncoc1C(=O)Nc1cccc(Cl)c1C | 540 | -14.2% (inactive)
COc1cccc(OC)c1C(=O)N1CCOCC1 | 505 | -7.7% (inactive)
COC(=O)c1ccccc1NC(=O)c1noc2c1CC(C(C)(C)C)CC2 (stereo not given) | 216 | 4.9% (inactive)
Cc1ccc(-c2cc(C(F)F)nc(NCc3cccnc3)n2)cc1 | 590 | -26.5% (inactive)
O=C(NCc1ccccc1)N1CCn2c(nc3ccccc32)C1 | 555 | 2.5% (inactive)
COc1ccc(CN(C)CC(=O)c2c(N)n(Cc3ccccc3)c(=O)n(C)c2=O)c(OC)c1 | 459 | -21.4% (inactive)
Cc1nc(C)c(C(=O)Nc2ccc(Oc3ccccc3)cc2)o1 | 405 | 0.6% (inactive)

Structure (SMILES) | cell count | inhibition
CCOc1ccc2nc(NC(=O)C(NS(=O)(=O)c3cccs3)C(C)C)sc2c1 (stereo not given) | 390 | 10% (inactive)
CC1CCN(CCCNC(=O)c2cn(C)c3ccc(S(=O)(=O)N4CCCC4)cc3c2=O)CC1 | 515 | 1.8% (inactive)
COCCN1C(=O)C(=O)/C(=C(/O)c2cccc(OC)c2)C1c1ccncc1 (stereo not given) | 272 | 22.2% (inactive)
C[C@H](NC(=O)Nc1ccccc1F)C(=O)O | 294 | -8.5% (inactive)
Nc1c(Sc2ccccc2)c(=O)[nH]c(=O)n1Cc1ccccc1 | 254 | 7.4% (inactive)
Cc1ccc(C)c(Cn2c(=O)n(CCC(=O)NCc3ccco3)c(=O)c3sccc32)c1 | 506 | -4.5% (inactive)
CCn1c(=S)sc2nc(C)sc21 | 266 | 1.3% (inactive)
CC(C)(C)OC(=O)N1CCOCCOCCN(C(=O)OC(C)(C)C)CCOCCOCC1 | 395 | 0.8% (inactive)
O=C(NC1CCCCC1)C(c1ccco1)N(Cc1cccnc1)C(=O)C1COc2ccccc2O1 (stereo not given) | 509 | -13.1% (inactive)
COC(=O)c1c(-c2ccc(F)cc2)noc1N | 502 | 5.3% (inactive)
Cn1ccnc1C(O)c1ccco1 (stereo not given) | 722 | 3.3% (inactive)
O=C(NCCN1CCOCC1)c1ccc2c(c1)N(Cc1ccccc1)C(=O)CS2 | 773 | -9.5% (inactive)
N#CC1=C(N)n2c(s/c(=C\c3ccco3)c2=O)=C(C#N)C1c1ccco1 (stereo not given) | 422 | -2.2% (inactive)
c1ccc2c(c1)ccc1nnc(-c3ccc4c(c3)OCO4)n12 | 338 | -1.7% (inactive)
COc1cccc(-c2cc(C(=O)Nc3cc(C)n(Cc4ccc(Cl)cc4)n3)no2)c1 | 498 | -5.7% (inactive)
CCC(C)n1[nH]c(=O)c2c(C)cc(C)nc21 (stereo not given) | 405 | 1.8% (inactive)
CN(CC(=O)Nc1ccncc1)S(=O)(=O)c1ccccc1 | 351 | 4.9% (inactive)
CC(=O)Oc1cccc(/C=c2\sc3nc(-c4ccco4)nn3c2=O)c1 | 324 | -0.6% (inactive)
Cn1c(=O)cc(OCC(=O)N2CCN(c3cccc(C(F)(F)F)c3)CC2)c2ccccc21 | 377 | -8.3% (inactive)
C=CCc1cc(C(=O)N2CCCCC2)ccc1O | 442 | 3.4% (inactive)
